Experimental data taken from PubChem BioAssay AID1159580 (chemical genetic matrix, 2015).
About 2,000 (36%) of roughly 5,500 compounds were called active. Another 18% or so got no clear call; they are omitted. Cut-off read from the data, not from the text of the source: active = normalized growth mostly below about 0.91 (no sharp cut-off); inconclusive = no clear call, values can overlap the other calls; inactive = mostly above about 0.92. The list shows a part of the results.

Assay: chemical genetic growth profiling, strain panel (AID 1159580);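 note: tested at 20 µM; growth read once vehicle control cultures reached saturation at 30 °C; 1 = growth at the plate median or of vehicle wells; lower values mean less growth of the strain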
Conditions: growth OD
[1] = S. cerevisiae deletion strains, locus YHR030C, strain SLT2, hits give low values

Measured: normalized growth

O=S(=O)(O)O
inactive: S. cerevisiae deletion strains, locus YAL021C, strain ccr4, hits give low values 0.973 | S. cerevisiae deletion strains, locus YAL026C, strain drs2, hits give low values 0.983 | S. cerevisiae deletion strains, locus YAL030W, strain snc1, hits give low values 0.985 | S. cerevisiae deletion strains, locus YBL061C, strain skt5, hits give low values 0.975 | S. cerevisiae deletion strains, locus YBR009C, strain hhf1, hits give low values 0.991 | S. cerevisiae deletion strains, locus YBR023C, strain chs3, hits give low values 0.98 | S. cerevisiae deletion strains, locus YBR171W, strain sec66, hits give low values 0.961 | S. cerevisiae deletion strains, locus YBR231C, strain swc5, hits give low values 0.976 | S. cerevisiae deletion strains, locus YBR279W, strain paf1, hits give low values 0.985 | S. cerevisiae deletion strains, locus YCL011C, strain gbp2, hits give low values 0.965 | S. cerevisiae deletion strains, locus YCL016C, strain dcc1, hits give low values 0.981 | S. cerevisiae deletion strains, locus YCL061C, strain MRC1, hits give low values 0.993 | S. cerevisiae deletion strains, locus YCL069W, strain vba3, hits give low values 0.969 | S. cerevisiae deletion strains, locus YCR088W, strain abp1, hits give low values 0.956 | S. cerevisiae deletion strains, locus YDL005C, strain med2, hits give low values 0.954 | S. cerevisiae deletion strains, locus YDL040C, strain nat1, hits give low values 0.988 | S. cerevisiae deletion strains, locus YDR001C, strain nth1, hits give low values 0.987 | S. cerevisiae deletion strains, locus YDR069C, strain doa4, hits give low values 0.964 | S. cerevisiae deletion strains, locus YDR137W, strain rgp1, hits give low values 1.01 | S. cerevisiae deletion strains, locus YDR159W, strain sac3, hits give low values 0.985 | S. cerevisiae deletion strains, locus YDR195W, strain ref2 1 | S. cerevisiae deletion strains, locus YDR297W, strain sur2, hits give low values 0.976 | S. cerevisiae deletion strains, locus YDR334W, strain swr1, hits give low values 0.976 | S. cerevisiae deletion strains, locus YDR335W, strain msn5, hits give low values 0.978 | S. cerevisiae deletion strains, locus YDR392W, strain spt3, hits give low values 0.914 | S. cerevisiae deletion strains, locus YEL003W, strain gim4, hits give low values 0.988 | S. cerevisiae deletion strains, locus YEL037C, strain rad23, hits give low values 0.969 | S. cerevisiae deletion strains, locus YEL061C, strain CIN8 (second series), hits give low values 0.971 | S. cerevisiae deletion strains, locus YER015W, strain faa2, hits give low values 0.975 | S. cerevisiae deletion strains, locus YER016W, strain bim1, hits give low values 0.983 | S. cerevisiae deletion strains, locus YER111C, strain swi4, hits give low values 0.967 | S. cerevisiae deletion strains, locus YER155C, strain BEM2 (second series), hits give low values 0.976 | S. cerevisiae deletion strains, locus YFR010W, strain ubp6, hits give low values 0.973 | S. cerevisiae deletion strains, locus YGL167C, strain pmr1, hits give low values 0.973 | S. cerevisiae deletion strains, locus YGL173C, strain kem1, hits give low values 0.962 | S. cerevisiae deletion strains, locus YGL227W, strain vid30, hits give low values 0.961 | S. cerevisiae deletion strains, locus YGL240W, strain doc1, hits give low values 0.982 | S. cerevisiae deletion strains, locus YGL253W, strain hxk2, hits give low values 0.969 | S. cerevisiae deletion strains, locus YHR013C, strain ard1, hits give low values 0.96 | S. cerevisiae deletion strains, locus YHR027C, strain rpn1, hits give low values 0.978 | [1] 1.04 | S. cerevisiae deletion strains, locus YHR079C, strain IRE1, hits give low values 1.06 | S. cerevisiae deletion strains, locus YHR142W, strain chs7, hits give low values 0.961 | S. cerevisiae deletion strains, locus YJL092W, strain hpr5, hits give low values 0.95 | S. cerevisiae deletion strains, locus YJL095W, strain BCK1 (second series), hits give low values 0.981 | S. cerevisiae deletion strains, locus YJL095W, strain BCK1, hits give low values 1.06 | S. cerevisiae deletion strains, locus YJL115W, strain asf1, hits give low values 0.981 | S. cerevisiae deletion strains, locus YJL129C, strain trk1, hits give low values 0.961 | S. cerevisiae deletion strains, locus YJL154C, strain vps35, hits give low values 0.977 | S. cerevisiae deletion strains, locus YJL164C, strain tpk1, hits give low values 0.983 | S. cerevisiae deletion strains, locus YJL166W, strain qcr8, hits give low values 0.977 | S. cerevisiae deletion strains, locus YJL187C, strain SWE1, hits give low values 0.981 | S. cerevisiae deletion strains, locus YJR066W, strain TOR1, hits give low values 0.967 | S. cerevisiae deletion strains, locus YKL160W, strain elf1, hits give low values 0.987 | S. cerevisiae deletion strains, locus YKR026C, strain gcn3, hits give low values 0.975 | S. cerevisiae deletion strains, locus YKR091W, strain srl3, hits give low values 0.977 | S. cerevisiae deletion strains, locus YLL001W, strain dnm1, hits give low values 0.992 | S. cerevisiae deletion strains, locus YLL026W, hits give low values 0.966 | S. cerevisiae deletion strains, locus YLL041C, strain sdh2, hits give low values 0.988 | S. cerevisiae deletion strains, locus YLR027C, strain aat2, hits give low values 0.985 | S. cerevisiae deletion strains, locus YLR113W, strain HOG1, hits give low values 0.992 | S. cerevisiae deletion strains, locus YLR221C, strain rsa3, hits give low values 0.979 | S. cerevisiae deletion strains, locus YLR258W, strain gsy2, hits give low values 0.98 | S. cerevisiae deletion strains, locus YLR262C, strain YPT6 (second series), hits give low values 1 | S. cerevisiae deletion strains, locus YLR320W, strain mms22, hits give low values 0.969 | S. cerevisiae deletion strains, locus YLR342W, strain FKS1, hits give low values 0.955 | S. cerevisiae deletion strains, locus YLR357W, strain rsc2, hits give low values 0.951 | S. cerevisiae deletion strains, locus YLR370C, strain arc18, hits give low values 0.965 | S. cerevisiae deletion strains, locus YLR384C, strain iki3, hits give low values 0.977 | S. cerevisiae deletion strains, locus YML120C, strain ndi1, hits give low values 0.979 | S. cerevisiae deletion strains, locus YMR058W, strain fet3, hits give low values 0.985 | S. cerevisiae deletion strains, locus YMR125W, strain sto1, hits give low values 0.944 | S. cerevisiae deletion strains, locus YMR129W, hits give low values 0.99 | S. cerevisiae deletion strains, locus YMR205C, strain PFK2, hits give low values 0.976 | S. cerevisiae deletion strains, locus YMR231W, strain pep5, hits give low values 0.956 | S. cerevisiae deletion strains, locus YNL071W, strain lat1, hits give low values 0.959 | S. cerevisiae deletion strains, locus YNL183C, strain NPR1, hits give low values 0.986 | S. cerevisiae deletion strains, locus YNL209W, strain ssb2, hits give low values 0.975 | S. cerevisiae deletion strains, locus YNL248C, strain rpa49, hits give low values 0.978 | S. cerevisiae deletion strains, locus YNL322C, strain KRE1 (second series), hits give low values 0.966 | S. cerevisiae deletion strains, locus YNR049C, strain mso1, hits give low values 0.983 | S. cerevisiae deletion strains, locus YOR001W, strain rrp6, hits give low values 0.964 | S. cerevisiae deletion strains, locus YOR070C, strain gyp1, hits give low values 0.974 | S. cerevisiae deletion strains, locus YOR080W, strain dia2, hits give low values 0.968 | S. cerevisiae deletion strains, locus YOR083W, strain WHI5, hits give low values 0.986 | S. cerevisiae deletion strains, locus YOR106W, strain vam3, hits give low values 0.934 | S. cerevisiae deletion strains, locus YOR231W, strain MKK1, hits give low values 1.02 | S. cerevisiae deletion strains, locus YOR265W, strain rbl2, hits give low values 0.981 | S. cerevisiae deletion strains, locus YOR270C, strain vph1, hits give low values 1 | S. cerevisiae deletion strains, locus YOR290C, strain snf2, hits give low values 0.982 | S. cerevisiae deletion strains, locus YPL051W, strain arl3, hits give low values 0.981 | S. cerevisiae deletion strains, locus YPL078C, strain atp4, hits give low values 0.982 | S. cerevisiae deletion strains, locus YPL106C, strain sse1, hits give low values 0.946 | S. cerevisiae deletion strains, locus YPL240C, strain hsp82, hits give low values 0.957 | S. cerevisiae deletion strains, locus YPL256C, strain CLN2, hits give low values 1.06

CCOC(=O)c1nnc2cc(C)nn2c1C
inactive: S. cerevisiae deletion strains, locus YAL013W, strain DEP1, hits give low values 0.981 | S. cerevisiae deletion strains, locus YBR229C, strain ROT2, hits give low values 1.01 | S. cerevisiae deletion strains, locus YDL101C, strain DUN1, hits give low values 0.98 | S. cerevisiae deletion strains, locus YDR150W, strain NUM1, hits give low values 0.951 | S. cerevisiae deletion strains, locus YEL061C, strain CIN8, hits give low values 1 | S. cerevisiae deletion strains, locus YGR078C, strain PAC10, hits give low values 1 | [1] 1.01 | S. cerevisiae deletion strains, locus YHR087W, strain rtc3, hits give low values 1 | S. cerevisiae deletion strains, locus YJR043C, strain POL32, hits give low values 0.987 | S. cerevisiae deletion strains, locus YJR075W, strain HOC1, hits give low values 1.03 | S. cerevisiae deletion strains, locus YKL190W, strain CNB1, hits give low values 0.995 | S. cerevisiae deletion strains, locus YLR039C, strain RIC1, hits give low values 1.04 | S. cerevisiae deletion strains, locus YLR058C, strain SHM2 (second series), hits give low values 1.01 | S. cerevisiae deletion strains, locus YLR085C, strain ARP6, hits give low values 1 | S. cerevisiae deletion strains, locus YLR262C, strain YPT6, hits give low values 1.06 | S. cerevisiae deletion strains, locus YML094W, strain GIM5, hits give low values 0.968 | S. cerevisiae deletion strains, locus YMR219W, strain ESC1, hits give low values 1 | S. cerevisiae deletion strains, locus YMR263W, strain SAP30, hits give low values 0.95 | S. cerevisiae deletion strains, locus YMR307W, strain GAS1, hits give low values 0.989 | S. cerevisiae deletion strains, locus YNL128W, strain TEP1, hits give low values 1.01 | S. cerevisiae deletion strains, locus YNL153C, strain GIM3, hits give low values 0.988 | S. cerevisiae deletion strains, locus YNL298W, strain CLA4 (second series), hits give low values 1.03 | S. cerevisiae deletion strains, locus YNL322C, strain KRE1, hits give low values 1 | S. cerevisiae deletion strains, locus YNR030W, strain Alg12, hits give low values 1.03 | S. cerevisiae deletion strains, locus YPL055C, strain LGE1, hits give low values 0.923 | S. cerevisiae deletion strains, locus YPL241C, strain CIN2, hits give low values 0.986 | S. cerevisiae deletion strains, locus YPR135W, strain CTF4, hits give low values 1 | S. cerevisiae strains, strain wild type, hits give low values 1.02
